Experimental data as given in ChEMBL document CHEMBL4513216, “Probing the Open Global Health Chemical Diversity Library for Multistage-Active Starting Points for Next-Generation Antimalarials” (ACS Infect Dis, 2020).
The campaign covered roughly 65,000 compounds. About 2,100 (3.2%) showed an effect of 50% or more. The median lay at about -52%. The sample as a whole holds a higher share of strong results than the screen did.

What follows are compounds tested on Plasmodium falciparum (assay: Screen against P. falciparum Asexual Blood Stage (ABS), at 5uM). Conditions: tested at 5 uM.
Type: functional, Dd2

Row | SMILES | INHIBITION
1 | Cc1ccc2c(n1)N(C)CCN(CCN1CCCC1)C2 | -5.37%
2 | CN(Cc1ccccc1-n1cccn1)C[C@@H]1CCCN2CCCC[C@H]12 | 76%
3 | COc1cccc(CN2CCN3C(=O)NC[C@H]3C2)n1 | -90.1%
4 | O=C1NC[C@H]2CN(C3CCOCC3)CCN12 | -118%
5 | COc1ccc(CC(C)Nc2cccc(F)c2)cc1 (configuration not stated) | -65.5%
6 | CN1CC[C@H](N(Cc2ccccc2)Cc2ccccc2)C[C@H](O)C1 | 72.1%
7 | Cc1cccc(CN2C(=O)CCC23CCNCC3)n1 | -102%
8 | CN(C)C1Cc2ccccc2N(S(=O)(=O)c2cccc(C#N)c2)C1 (configuration not stated) | 76.6%
9 | O=C(C1CC=CC1)N1CCC2(CC1)CNCCO2 | -57.4%
10 | CC(C)N1[C@H](CN(C)C)C[C@@H]2CN(c3ncc(F)cn3)CC[C@@H]21 | 25.4%
11 | O=C1N(c2cncnc2)CCC12CCCN(Cc1ccccn1)C2 (configuration not stated) | -36.2%
12 | CC1CCN(CC(=O)N(Cc2ccccc2)Cc2nccs2)C1=O (configuration not stated) | -96.3%
13 | CCOC(=O)N1CCC2(CCNC2)C1 (configuration not stated) | -85.4%
14 | CC(=O)N1CCC(CCNC(C)Cc2ccc(F)cc2)CC1 (configuration not stated) | -0.762%
15 | Cc1ccc(N2CCC3(CN(CCO)CCC3(F)F)C2)nn1 (configuration not stated) | -59.8%
16 | c1cnc2c(c1)CN(C1CCOC1)CCN2CC1CC1 (configuration not stated) | -73.8%
17 | Cc1cc(C)c2cc(CNCc3ccco3)c3nn(C)c(=O)n3c2c1 | 75.5%
18 | Cc1nn(C2CCCC2)c2c1C(c1ccc3c(c1)OCO3)SCC(=O)N2 (configuration not stated) | 6.36%
19 | Cc1cc(CN2CCN3C[C@H](c4ccccc4)[C@@H](CO)[C@H]3C2)on1 | -81.4%
20 | O=C1CC2(CCN(Cc3cccnc3)C2)CN1c1cccc(F)c1 (configuration not stated) | -34.7%
21 | O=c1[nH]cnc2[nH]c(N3CCNCC3)nc12 | -168%
22 | C[C@H]1C[C@H]2CN(Cc3ccccn3)CC[C@@H]2O1 | -8.95%
23 | CC1(C)CC(N(Cc2cccnc2)Cc2cccc(F)c2)CC(C)(C)N1 | 76.6%
24 | Cc1cccc(CC(=O)N2CCCC(N(C)CCCN(C)C)C2)c1 (configuration not stated) | -40.55%
25 | CCN(Cc1c(F)cccc1Cl)c1cc(C2CCNCC2)nc(C)n1 | 76.4%
26 | Cc1n[nH]cc1C(=O)NCc1cccnc1N1CCc2ccccc2C1 | 75.3%

Row | SMILES | INHIBITION
27 | Cc1cc(C)c(CNCC(O)c2ccc(F)c(F)c2)c(C)c1 (configuration not stated) | 93%
28 | O=S(=O)(c1ccc(Cl)cc1)N1C[C@@H]2CCN[C@@H]2C1 | 82%
29 | CN(Cc1cccc(O)c1)CC1CCCN(CCc2ccc(Cl)cc2)C1 (configuration not stated) | 83.5%
30 | CC(Cc1cccc(Cl)c1)NC(=O)NCc1ncnn1C (configuration not stated) | -104%
31 | O=C(N1CCCO1)[C@@]12CCO[C@@H]1CCN(Cc1ccccn1)C2 | -110%
32 | Cc1cc(CN2C[C@@H]3COC[C@]3(CNC(=O)N(C)C)C2)no1 | -94.8%
33 | Cc1cccc(CN2CCCC2c2cccc(Nc3nccs3)n2)c1 (configuration not stated) | 88.1%
34 | Cc1cc(C)c(CNc2cnc3ccccc3n2)c(=O)[nH]1 | 12.9%
35 | COCC(O)CN(C)c1ccnc2cc(Br)ccc12 (configuration not stated) | 94.4%
36 | Cc1cc(C(=O)N2CC[C@@H](N(C)C)[C@@H]2Cc2ccccc2)no1 | 74.4%
37 | CCN1CCC2(CC1)CC(NCc1cccs1)c1ccccc1O2 (configuration not stated) | 85.8%
38 | COc1ccc(C[C@H]2CN(Cc3ccoc3)CC[C@H]2OC)cc1 | 75.1%
39 | CCc1ccc(CN2C[C@H](OC)[C@H]3COC[C@H]32)o1 | -53%
40 | CNc1nc(C)cc(NCc2cc(C)cc3c(C)c(C)[nH]c23)n1 | 92.7%
41 | CCOc1cccc(C(C)NCc2ccc(OC)c(OC)c2OC)c1 (configuration not stated) | 77.6%
42 | CCN1CCN(Cc2nc(CC(C)C)no2)CC1 | 34.7%
43 | Cc1cccc(CNC(CN2CCN(C)CC2)c2ccccc2)c1 (configuration not stated) | 83.5%
44 | CCN1CCN(c2ccc(NC(=O)CC(C)C)c(C)c2)CC1 | -6.8%
45 | Cc1ccnc(OC[C@@]23CCO[C@@H]2CCN(C2CCC2)C3)n1 | -9.15%
46 | Cc1nc(CN2CCO[C@H]3CN(C(=O)c4ccncc4)C[C@H]32)cs1 | -109%
47 | Cn1ncc2c1NC(=O)CSC2c1ccccc1Cl (configuration not stated) | -82.5%
48 | CCN(CC)C[C@H]1CN2CC[C@H]1C[C@@H]2CNC(=O)Nc1ccsc1 | 8.11%
49 | COc1ccc(CNC(C)c2ccc(Cl)cc2)c(OC)c1OC (configuration not stated) | 80.9%
50 | CN1CC[C@@H]2OC[C@H](C(=O)N(C)Cc3ccccn3)C[C@@H]2C1 | -138%
51 | Cc1cc(CN2C[C@@H]3CC[C@H]2CN(Cc2[nH]cnc2C)C3)on1 | -63.7%
52 | CCC1CNCc2cc3c(OC)ccc(OC)c3nc2O1 (configuration not stated) | -11%
